# High-throughput results deposited in PubChem BioAssay by several laboratories.
# This is a sample that favours compounds with a hit; in the whole collection about 1.3% have one here.
# SARS 3CLpro inh: SARS-CoV 3CLpro protease inhibition; P0C6X7; recombinant SARS-CoV 3CLpro, quenched FRET peptide cleavage; inhibition, % at 6 µM; 290,000 tested, 0.14% active; in the data active means inhibition above about 12%
# BJeLR lethal: BJeLR cell viability loss. BJeLR (HRASV12) viability, CellTiter-Glo ATP luminescence, 48 h. inhibition, % (concentration not given with the values). 300,000 tested, 0.17% active. AID 1554; in the data active means inhibition above about 50%; inconclusive means no clear call, values can overlap the other calls
# RN4220 kill: S. aureus RN4220 growth inhibition. OD600, 16 h. inhibition, % (test concentration not listed). 330,000 tested, 0.33% active; in the data active means inhibition above about 85%
# ugtP null kill: compounds lethal to S. aureus RN4220 ugtP deletion mutant. AID 1259309. OD600 growth, 16 h. 330,000 tested, 0.54% active. growth inhibition, % (no concentration beside the values); in the data active means growth inhibition above about 68%
# PfHsp40 rescue: compounds rescuing yeast from Plasmodium falciparum HSP40 toxicity; 340,000 tested, 0.68% active; growth rescue, % at 12.5 µM; S. cerevisiae expressing PfHsp40, growth rescue, ATP luminescence; AID 504582; in the data active means growth rescue above about 28%, passing the limit was not always enough; inconclusive means no clear call, values can overlap the other calls;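 further: yeast W303a lacking pdr1 and pdr3 grown in galactose medium; growth measured after three days at 30 °C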
# Hits are given with their value; n = inactive; u = inconclusive; x = no result given.
SMILES,SARS 3CLpro inh,BJeLR lethal,RN4220 kill,ugtP null kill,PfHsp40 rescue
O=C(Nc1cccnc1)c1ccc(COc2ccccc2Br)o1,n,n,n,n,n
COC(=O)c1ccc([C@H](NC(=O)c2ccco2)[C@]2(C)C[C@H]2C2CCCCC2)cc1,x,n,x,x,68
CC(C)(C)/C(Cn1cncn1)=N\OC(=O)Nc1ccc(Cl)cc1,n,n,x,x,n
C[C@@]12CCC=C[C@H]1[C@H](c1ccc(/C=C/c3ccccc3)cc1F)N(Cc1ccccc1)C2=O,x,n,x,x,n
COc1cccc2nc3cc(C)c(C)cc3nc12,n,58,x,x,n
O=S(=O)(Nc1cccnc1Cl)c1ccc(-c2ccccc2)cc1,n,n,89.2,n,n
CCN(c1ccccc1)S(=O)(=O)c1ccc(C(=O)Nc2nnc(COC)o2)cc1,n,n,n,n,n
O=[N+]([O-])c1ccc2[nH]c(O)c(N=NC(=S)Nc3cccnc3)c2c1,n,n,n,n,41
COc1ccccc1-c1cn[nH]c1-c1ccc(OCc2ccccc2)cc1O,n,n,x,x,213.7
Cc1cc(C)cc(NC(=O)Nn2cnnc2)c1,n,n,n,n,n
CCOc1cc(N2CCOCC2)c(OCC)cc1NC(=O)C1=COCCO1,x,x,n,n,n
O=c1c2c(-c3ccc(Cl)cc3)csc2ncn1/N=C/c1cccc([N+](=O)[O-])c1O,n,n,x,x,280
Clc1ccc(/C=C/c2nc3ccccc3[nH]2)cc1,n,n,n,n,n
CCCn1nc(NC(=O)c2cccs2)c2cc3ccc(C)cc3nc21,n,n,n,n,n
NC(=O)COC(=O)c1ccc2c(c1)S(=O)(=O)c1ccccc1C2=O,n,n,n,n,n
O=C1C(Cl)=C(Nc2ccc3cn[nH]c3c2)C(=O)c2ccccc21,n,87,n,n,n
O=[N+]([O-])c1ccc(S(=O)Cc2ccccc2)c([N+](=O)[O-])c1 (stereo unspecified),x,x,x,x,253
Cc1cc(S(=O)(=O)N2CCN(c3ccccn3)CC2)ccc1F,n,n,n,n,n
COc1cc2c(c(OC)c1OC)-c1ccc(O)c(=O)cc1[C@@H](NC(C)=O)CC2,x,x,x,x,325.5
NS(=O)(=O)c1cccc(NC(=O)CSc2nc3ccc(Cl)cc3[nH]2)c1,n,n,n,n,n
COc1cccc(NC(=O)CCC2CCN(C(=O)Cc3cccc(F)c3)CC2)c1,n,n,n,n,n
Cc1cccc(N(C)S(=O)(=O)c2ccc(-c3cnc(C4CC4)o3)cc2)c1,n,65,n,n,n
CCCCC(=O)NC(=S)NNC(=O)CCc1ccccc1,n,n,n,n,337
CC1CCC(C(C)C)C(OC(=O)Cn2c(-c3ccc(Br)cc3)[n+](C)c3ccccc32)C1 (stereo unspecified),n,n,100,100,n
CCOC(=O)c1oc2ccc(Br)cc2c1NC(=O)CN1CCN(C)CC1,n,x,n,91,n
SMILES,SARS 3CLpro inh,BJeLR lethal,RN4220 kill,ugtP null kill,PfHsp40 rescue
Cc1c(N=Cc2cc(Br)cc(Br)c2O)cccc1C(=O)O,n,n,n,n,58.9
CCc1ccc(NC(=O)CSc2ccc(-c3ccccn3)nn2)cc1,n,n,n,n,305.1
COc1nc(OC)nc(Oc2ccc(Cl)cc2[N+](=O)[O-])n1,n,n,n,n,n
CCc1cccc(NC(=O)c2cnn(-c3ccccc3)c2C)c1,n,n,n,n,38
S=C(NCc1ccc(Cl)cc1)Nc1ccc(Cl)cc1Cl,n,n,n,n,n
C[n+]1c2n(c3ccccc31)N=C(c1cc(C(C)(C)C)c(O)c(C(C)(C)C)c1)CS2,n,n,99,98,u
C=C(C)C1Cc2c(C)nn(-c3nc(C)cc(C)n3)c2C1 (stereo unspecified),n,n,n,n,113
COc1ccc(-c2cn[nH]c2-c2ccc(OCc3ccccc3)cc2O)cc1,n,n,n,n,115.2
c1ccc(Nc2nc(-c3ccccn3)cs2)cc1,n,n,n,n,317
CC(C)(C)c1cc(CCC(=O)NNC(=O)c2ccco2)cc(C(C)(C)C)c1O,n,n,n,n,n
O=C(COc1ccc(-c2nnco2)cc1)NC1CCS(=O)(=O)C1 (stereo unspecified),x,x,n,n,31.3
CC#CC[N+](C)(C)CCCCCCCCCCCC,n,n,100,100,n
CCOc1ccc(C(=O)Nc2ccc(N3CCN(C)CC3)cc2)cc1,n,n,n,n,n
Cc1ccccc1-n1c(SCc2ccccn2)nc2n[nH]c(C)c2c1=N,n,n,n,n,n
O=C(CN1C(=O)/C(=C/c2cccc(Br)c2)SC1=S)NCCCN1CCOCC1,n,n,n,n,n
Cc1ccc(SCCC(=O)Nc2ccc(OCc3ccccc3)cc2)cc1,n,n,x,x,n
CCOC(=O)c1sc(=S)n(-c2cc(OC)ccc2OC)c1N,n,n,n,n,200.5
Cc1[nH]c2ccccc2c1N=Nc1ccc(F)cc1,n,n,n,n,n
CN(C)c1ccc(C=c2c3ccccc3n3c2cc(-c2ccccc2)[n+]3C)cc1,x,x,x,x,n
C#CCOCCOCCOCCNc1nc(N2CCN(C(=O)CCCCCCCCCCNC(=O)[C@H]([C@@H](C)CC)n3cc(CCCCCN)nn3)CC2)nc(N2CCN(C(=O)CCCCCCCCCCNC(=O)[C@H]([C@@H](C)CC)n3cc(CCCCN=C(N)N)nn3)CC2)n1,x,x,x,x,69
COc1ccc(C(=O)Nc2ccc(C)cc2C(=O)c2ccccc2)cc1,n,n,n,n,n
Cc1onc(-c2ccccc2Cl)c1C(=O)NC1C(=O)N2C1SC(C)(C)C2C(=O)O (stereo unspecified),x,x,98.6,100.0,x
CCC(C)(C)n1nnnc1C(c1cccc(C#N)c1)N1CCN(c2cc(C)ccc2C)CC1 (stereo unspecified),x,n,n,n,n
O=Cc1ccc(-c2ccccc2C(=O)O)o1,n,n,n,n,n
c1ccc(CN2CCN(CCN3CCn4c3nc3ccccc34)CC2)cc1,n,n,n,n,n
SMILES,SARS 3CLpro inh,BJeLR lethal,RN4220 kill,ugtP null kill,PfHsp40 rescue
CC(C)(C)c1ccc(C(=O)CC(Sc2ccc(Cl)cc2)C(=O)O)cc1 (stereo unspecified),n,n,n,n,75
Cc1nc2oc3ccc(Cl)cc3c(=O)c2cc1C(=O)O,n,n,n,n,n
CCCCCCCCCCCCCCCC(O)C(N)CO (stereo unspecified),n,n,100,100,n
CC1CCC(C(C)C)C(OC(=O)COC(=O)c2ccc(N)cc2)C1 (stereo unspecified),n,n,n,n,n
NC(=NCCCCCCN=C(N)N=C(N)Nc1ccc(Cl)cc1)N=C(N)Nc1ccc(Cl)cc1,x,x,100,100,x
N#Cc1c(NC(=O)/C=C/c2ccco2)sc2c1CCCC2,n,56,n,n,n
CN(C)c1ccc(C=c2c3ccccc3n3c2cc(-c2ccc(Cl)cc2)[n+]3C)cc1,x,x,x,x,219
COc1ccc(/C=C/C(=O)OCC(=O)NCCC2=CCCCC2)cc1S(=O)(=O)N1CCOCC1,n,n,n,n,n
O=C(Oc1ccc(C(=S)N2CCOCC2)cc1)c1ccc([N+](=O)[O-])cc1[N+](=O)[O-],n,n,n,n,n
Cc1nc(SCC(=O)Nc2ccc3c(c2)OCCO3)c2oc3ccccc3c2n1,n,n,n,90.3,n
